The results in this text go back to PubChem BioAssay (NCATS).

SMILES strings stand for the structures. Inconclusive results are not listed. A call without a number means that no potency is given here. Activity calls are given as the source filed them. The call rests on the fitted dose curve; in most records, active means well fitted inhibition curve with a large enough effect; inconclusive means small, poorly fitted or top-dose-only effect; inactive means flat fitted curve, though single readings scatter. Where a SMILES comes first, the peptide text is derived from it. [ ]: non-standard residue; d: D form. pGlu = O=C1CC[C@@H](C(=O)O)N1

Assay [1] concerns Zika virus NS2B-NS3 protease. The assay can be described thus: Primary screen GU AMC qHTS for Zika virus inhibitors (AID 1347154). Further: nearly all actives have a fitted effect of over 70% in size. The method in brief: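 Unlinked Zika NS2B hydrophilic domain–NS3 protease complex at 25 nM in 10 mM Tris-HCl pH 8.0, 0.01% Tween 20, with an AMC peptide substrate. Fluorescence change (340/450 nm) over 15 min at room temperature, normalized to controls, fitted to 4-parameter Hill.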
In general terms: In qHTS, concentration-response curves come from the screen itself.

Assay [2] is described as follows: qHTS to identify inhibitors of the type 1 interferon - major histocompatibility complex class I in skeletal muscle: primary screen against the NCATS Pharmaceutical Collection (AID 1347407).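 Further: luminescence of HiBiT knocked into endogenous HLA-B as interferon-induced MHC class I level.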 Further: potency means the concentration at half of the fitted maximal effect. The gist of the method:
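A qHTS format is used: 8-point, 1:5 compound series with 46 uM top final concentration, applied alongside 4 ng/ml IFN-beta to HLA-B*08:01-HiBiT knock-in myoblasts. Luminescence is measured after 24 h treatment.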

Consider `CCCCCC[C@@H](CCC)C(=O)O`, for which the Potency entry in assay [1] and in assay [2] was “inactive” each time.
Take `COC(=O)c1cc(Cl)c(NC(C)=O)cc1OC`: the Potency result in assay [1] and in assay [2] was “inactive” each time.
In the case of `CC(CC1c2ccccc2CCc2ccccc21)CN(C)C` (centres undefined), the Potency entry in assay [1] and in assay [2] was “inactive” each time.
As to `O=C1CCCc2c(O)cccc21`, the Potency result in assay [1] and in assay [2] was “inactive” throughout.
Turning to `O=P(O)(O)OCC(O)CO` (centres undefined), the Potency entry in assay [1] and in assay [2] was “inactive” each time.
For the molecule `CCN(CC)CC(=O)Oc1ccc(NC(C)=O)cc1`, the Potency result in assay [1] and in assay [2] was “inactive” each time.
In the case of `O=C(O)/C=C(\CC(=O)O)C(=O)O`, the Potency entry in assay [1] and in assay [2] was “inactive” each time.
`Cn1c(=O)c2c(ncn2CC(=O)O)n(C)c1=O`: the Potency entry in assay [1] and in assay [2] was “inactive” throughout.
Regarding `CC1(C)O[C@@H]2C[C@H]3[C@@H]4C[C@H](F)C5=CC(=O)C=C[C@]5(C)[C@@]4(F)[C@@H](O)C[C@]3(C)[C@]2(C(=O)CO)O1`, the Potency result in assay [1] and in assay [2] was “inactive” throughout.
With `C[C@H]1NCc2cc(-c3ccc4c(=O)c(C(=O)O)cn(C5CC5)c4c3OC(F)F)ccc21`, the Potency entry in assay [1] and in assay [2] was “inactive” each time.
`C[C@H]1C[C@H](O)c2ccsc2S1(=O)=O`: the Potency entry in assay [1] and in assay [2] was “inactive” throughout.
For the molecule `Oc1ccccc1`, the Potency entry in assay [1] and in assay [2] was “inactive” each time.
For the molecule `CCOC(=O)C(=O)c1csc(NC=O)n1`, the Potency entry in assay [1] and in assay [2] was “inactive” each time.
Consider `Cc1ccc(C(C)OC(=O)C2(C)CCC(C(=O)O)C2(C)C)cc1` (centres undefined), for which the Potency result in assay [1] and in assay [2] was “inactive” each time.
As for `CC(=O)Nc1c(I)c(NC(C)=O)c(I)c(C(=O)O)c1I`, the Potency entry in assay [1] and in assay [2] was “inactive” in each case.
With `C[C@@H](O[C@H]1OCCN(Cc2n[nH]c(=O)[nH]2)[C@H]1c1ccc(F)cc1)c1cc(C(F)(F)F)cc(C(F)(F)F)c1`, the Potency entry in assay [1] and in assay [2] was “inactive” in each case.
On to `OC1(c2ccc(Cl)cc2)CCNCC1`, for which the Potency entry in assay [1] and in assay [2] was “inactive” throughout.
With `CCCCN(CCN(CCCC)C(=O)N1CCOCC1)C(=O)N1CCOCC1`, the Potency result in assay [1] and in assay [2] was “inactive” throughout.
`Cc1ccccc1N1CCN(CCc2nnc3n2CCCC3)CC1`: the Potency entry in assay [1] and in assay [2] was “inactive” in each case.
`O=C(CS(=O)Cc1ccco1)NC/C=C\COc1cc(CN2CCCCC2)ccn1` (centres undefined): the Potency entry in assay [1] and in assay [2] was “inactive” in each case.
With `c1ccc(C(O[C@H]2CCCN(CCc3ccc4c(c3)OCO4)C2)c2ccccc2)cc1`, the Potency result in assay [1] and in assay [2] was “inactive” in each case.
Consider `Cc1ccc2c(Cl)cc(Cl)c(O)c2n1`, for which the Potency entry in assay [1] and in assay [2] was “inactive” in each case.
On to `CCC(C(=O)OCCN1CCOC(c2ccccc2)C1C)c1ccccc1` (centres undefined), for which the Potency result in assay [1] and in assay [2] was “inactive” each time.
Consider `Cc1cccc(C)c1NC(=O)c1ccc(N)cc1`, for which the Potency result in assay [1] and in assay [2] was “inactive” in each case.
Turning to `O=C(O)c1ccccc1S`, the Potency result in assay [1] and in assay [2] was “inactive” throughout.
Take `CN1CC[C@H](c2c(O)cc(O)c3c(=O)cc(-c4ccccc4Cl)oc23)[C@H](O)C1`: the Potency result in assay [1] was “inactive”. In addition, the Potency in assay [2] is 210 nM (active).
The matching figures for `COc1cc(C(=O)NC2CCCNC2)cc(OC)c1OC` (centres undefined): “inactive” and “inactive”.
`O=C(O)CCCC[P+](c1ccccc1)(c1ccccc1)c1ccccc1`: the Potency entry in assay [1] and in assay [2] was “inactive” each time.
`COCCc1ccc(OCC2CO2)cc1` (centres undefined): the Potency result in assay [1] and in assay [2] was “inactive” each time.
As for `CCNC(=O)[C@@H]1CCCN1C(=O)[C@H](CCCN=C(N)N)NC(=O)[C@H](CC(C)C)NC(=O)CNC(=O)[C@H](Cc1ccc(O)cc1)NC(=O)[C@H](CO)NC(=O)[C@H](Cc1c[nH]c2ccccc12)NC(=O)[C@H](Cc1cnc[nH]1)NC(=O)[C@@H]1CCC(=O)N1` ([pGlu]HWSYGLRP-NHEt), the Potency result in assay [1] and in assay [2] was “inactive” throughout.
`CCOCCn1c(C2CCN(CCc3ccc(C(C)(C)C(=O)O)cc3)CC2)nc2ccccc21`: the Potency entry in assay [1] and in assay [2] was “inactive” throughout.
On to `COC(=O)CCCCC(CCSS/C(CCO)=C(\C)N(C=O)Cc1cnc(C)nc1N)SC(C)=O` (centres undefined), for which the Potency result in assay [1] and in assay [2] was “inactive” in each case.
For `Cc1ccc(CCn2c3c(c4cc(Cl)ccc42)CN(C)CC3)cn1`, the Potency entry in assay [1] and in assay [2] was “inactive” each time.
As for `CC(Oc1c(Cl)cccc1Cl)C1=NCCN1` (centres undefined), the Potency entry in assay [1] and in assay [2] was “inactive” throughout.
Regarding `COc1cc(S(N)(=O)=O)cc(C(=O)O)c1OC`, the Potency result in assay [1] and in assay [2] was “inactive” in each case.
As for `CCS(=O)(=O)c1ccc(OC)c(C(=O)OC)c1`, the Potency result in assay [1] and in assay [2] was “inactive” throughout.
As to `CC(CCc1ccc2c(c1)OCO2)NN` (centres undefined), the Potency entry in assay [1] and in assay [2] was “inactive” each time.
As to `Cc1nc([N+](=O)[O-])cn1-c1ccc([N+](=O)[O-])cc1`, the Potency entry in assay [1] and in assay [2] was “inactive” in each case.
On to `CN1CC(=O)N2[C@H](c3ccc4c(c3)OCO4)c3[nH]c4ccccc4c3C[C@@H]2C1=O`, for which the Potency result in assay [1] and in assay [2] was “inactive” each time.
For the molecule `CC(C)=CCC/C(C)=C/CC/C(C)=C/CCC(=O)OC/C=C(\C)CCC=C(C)C`, the Potency result in assay [1] and in assay [2] was “inactive” throughout.
Consider `CC1(C)O[C@@H]2C[C@H]3[C@@H]4CCC5=CC(=O)C=C[C@]5(C)[C@@]4(F)[C@@H](O)C[C@]3(C)[C@]2(C(=O)CO)O1`, for which the Potency result in assay [1] and in assay [2] was “inactive” each time.
On to `CCCCCCCC(=O)[O-].CCCCCCCC(=O)[O-].[Zn+2]`, for which the Potency result in assay [1] and in assay [2] was “inactive” each time.
